Sfp inh: qHTS Assay for Inhibitors of Bacillus subtilis Sfp phosphopantetheinyl transferase (PPTase) | Potency, µM, inactives show largest response in the series, negative = inhibition, actives largely listed as inhibitors | AID 1490, 2009 | hit rate 3.5% among 310,000 | Biochemical Sfp PPTase activity, qHTS;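 further: the enzyme is Sfp with the accession as filed and its product quenches rhodamine fluorescence; 0% = enzyme reaction without inhibitor and -100% = no enzyme wells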
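With Hepes-Na pH 7.6 buffer containing 10 mM MgCl2, Sfp (15 nM) modified BHQ-2-YbbR (12.5 uM) using rhodamine-CoA (5 uM). Two reads 30 minutes apart at 525/598 nm yielded each well's rate.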
L3MBTL1 inh: qHTS Assay for the Inhibitors of L3MBTL1. AlphaScreen L3MBTL1–H3K9me1 peptide binding. Potency, µM (top dose mostly 57.1 µM), for inactives: at the top dose activity, negative = inhibition, hits mostly inhibitors. Lethal(3)malignant brain tumor-like protein 1 (Homo sapiens), Q9Y468. hit rate 0.66% among 230,000; further: on the % scale 0 is the no-effect control and ±100 the full control effect; nearly all actives have a fitted effect of over 60% in size
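AlphaScreen proximity signal between nickel-chelate acceptor and streptavidin donor beads (final 10 ug/mL) reports binding of 50 nM L3MBTL1 to 75 nM biotin-H3 K9me1 peptide; complex incubated with compounds 30 min at room temperature; cefsulodin titration as control.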
BAZ2B inh: qHTS Assay for Inhibitors of BAZ2B; AID 504333, 2011; AlphaScreen BAZ2B-H3K14Ac peptide displacement; Potency, µM (top dose mostly 114 µM), without a hit: top-dose activity change, negative = inhibition, actives largely listed as inhibitors; hit rate 4.4% among 360,000; further: on the % scale 0 is the no-effect control and ±100 the full control effect; nearly all actives have a fitted effect of over 60% in size
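Multi-concentration screen (max 110 uM) measuring displacement of acetylated histone H3 peptide from BAZ2B by AlphaScreen, using 50 nM protein, 50 nM peptide and 10 ug/mL streptavidin donor plus Ni-chelate acceptor beads.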
G9a inh: qHTS Assay for Inhibitors of Histone Lysine Methyltransferase G9a; Histone-lysine N-methyltransferase EHMT2 (Homo sapiens), Q96KQ7; AID 504332, 2011; G9a H3K9 monomethylation, AlphaScreen, 2 h; hit rate 8.8% among 350,000; Potency, µM (titrated, usually from 102 µM), inactives show at the top dose activity, negative = inhibition, actives largely listed as inhibitors; further: on the % scale 0 is the no-effect control and ±100 the full control effect; nearly all actives have a fitted effect of over 75% in size
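Readings reflect AlphaScreen signal from monomethyl-H3K9 antibody detection. HMT at 20 nM; substrate b-H3K9 500 nM; cofactor SAM 20 uM; 2 h RT reaction; compounds tested as titrations in qHTS with 15 min preincubation.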
JMJD2A Tudor inh: qHTS Assay for Inhibitors of JMJD2A-Tudor Domain; Lysine-specific demethylase 4A (Homo sapiens), O75164; AlphaScreen JMJD2A-Tudor / H3K4me3 peptide binding; Potency, µM (titrated, usually from 114 µM), without a hit: at the top dose activity change, negative = inhibition, actives largely listed as inhibitors; hit rate 4.4% among 390,000; AID 504339, 2011; further: on the % scale 0 is the no-effect control and ±100 the full control effect; nearly all actives have a fitted effect of over 50% in size
Target sequence (O75164 whole entry, looked up, the tested form may be a part): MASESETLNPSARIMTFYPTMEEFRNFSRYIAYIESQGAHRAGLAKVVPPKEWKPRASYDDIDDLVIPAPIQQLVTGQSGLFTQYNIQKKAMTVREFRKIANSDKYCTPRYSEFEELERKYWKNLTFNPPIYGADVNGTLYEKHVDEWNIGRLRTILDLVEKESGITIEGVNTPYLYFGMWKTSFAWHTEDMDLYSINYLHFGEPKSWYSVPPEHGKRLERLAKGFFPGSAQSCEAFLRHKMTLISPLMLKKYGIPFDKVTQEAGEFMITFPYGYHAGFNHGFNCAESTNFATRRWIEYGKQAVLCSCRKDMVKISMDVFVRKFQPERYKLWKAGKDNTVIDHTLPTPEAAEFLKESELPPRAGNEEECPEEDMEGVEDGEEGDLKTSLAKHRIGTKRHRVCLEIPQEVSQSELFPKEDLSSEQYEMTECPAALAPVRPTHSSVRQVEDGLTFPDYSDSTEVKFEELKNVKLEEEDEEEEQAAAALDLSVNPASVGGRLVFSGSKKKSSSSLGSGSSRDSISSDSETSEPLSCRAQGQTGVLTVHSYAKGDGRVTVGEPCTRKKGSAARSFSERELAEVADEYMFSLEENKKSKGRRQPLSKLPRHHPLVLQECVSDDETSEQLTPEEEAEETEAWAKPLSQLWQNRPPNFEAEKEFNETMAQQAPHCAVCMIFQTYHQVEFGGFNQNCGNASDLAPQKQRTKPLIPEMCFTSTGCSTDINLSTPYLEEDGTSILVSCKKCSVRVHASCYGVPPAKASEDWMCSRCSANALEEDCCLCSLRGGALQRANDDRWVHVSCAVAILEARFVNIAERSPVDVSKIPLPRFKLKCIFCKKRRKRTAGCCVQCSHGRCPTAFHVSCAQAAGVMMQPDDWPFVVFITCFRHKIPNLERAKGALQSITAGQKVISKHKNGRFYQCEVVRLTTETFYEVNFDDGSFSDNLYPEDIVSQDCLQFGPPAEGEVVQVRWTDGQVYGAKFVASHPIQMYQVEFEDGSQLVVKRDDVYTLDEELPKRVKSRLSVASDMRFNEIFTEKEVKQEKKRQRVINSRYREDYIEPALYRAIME
HP1b binding inh: HTS for Inhibitors of HP1-beta Chromodomain Interactions with Methylated Histone Tails | AlphaScreen HP1-beta / biotin-H3K9me3 peptide binding | Potency, µM (highest dose often 114 µM), inactives show top-dose activity change, negative = inhibition, most hits filed as inhibitors | hit rate 0.56% among 390,000 | AID 540317, 2011; further: nearly all actives have a fitted effect of over 70% in size
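Compound inhibition of the preformed complex between 50 nM HP1-beta and 50 nM biotinylated H3K9me3 peptide was read by AlphaScreen. Buffer was PBS pH 7.4 with 0.01% Tween-20. Incubations ran 30 min at room temperature, with 10 ug/mL donor/acceptor beads.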
Numbers without * were called inactive; u = inconclusive; x = no result given; [ ] = another dose, or the depositor's remark. Sampled rows, rich in hits. Any-hit rate of the full collection: about 12%. The call rests on the fitted dose curve; in most records, active means well fitted curve in the direction sought with a large enough effect; inconclusive means small, poorly fitted or top-dose-only effect, or another doubt; inactive means no such curve, though single readings can be large; an effect the other way counts as inactive or inconclusive. Potency means the concentration at half of the fitted maximal effect.

SMILES | Sfp inh | L3MBTL1 inh | BAZ2B inh | G9a inh | JMJD2A Tudor inh | HP1b binding inh
CCC1=NNc2cccc3c(OC)ccc1c23 | 32µM* | x | 28µM* | 25µM* | x | x
COc1ccc(CNC(=O)Cc2c(C)c3c(cc(C)c4c(C)coc43)oc2=O)cc1OC | x | x | 0% | 2%[59 µM] | -8% | 32%
COc1cccc(-c2cc(C(=O)NCc3ccccc3)[nH]n2)c1 | x | x | 3% | -4%[59 µM] | -10% | -17%
Nc1c(C(=O)Nc2ccccc2)sc2nc(-c3ccco3)ccc12 | 7.9µM* | 3% | -2% | 11µM* | 9% | 29%
CCC(C)Sc1cc(-c2nc3ccc(C)cn3c2NCc2ccccc2)ccc1OC (stereo not given) | x | x | x | x | 56µM* | u
NNc1nc2c(Cl)ccc(Cl)c2s1 | 5% | -7% | 50µM* | u | 45µM* | -31%
O=C(Cn1cnc([N+](=O)[O-])c1)NCCc1ccccc1 | 5% | 3% | -29% | 28µM* | -8% | 21%
O=C(NS(=O)(=O)Nc1ccccc1)C1=C(N2CCCC2)COC1=O | x | -6% | x | x | 100µM* | 28%
Cc1ccc(OCc2cn3cccnc3n2)cc1 | 12% | 10% | 89µM* | -2%[59 µM] | -8% | 35%
COc1cc(OC)cc(-c2oc(=O)c3cc(OC)c(OC)cc3c2C(F)(F)F)c1 | x | 9% | x | x | -22% | 23%
Cc1nc2cnc(N(C)C)nc2n(CCc2ccccc2)c1=O | 3% | x | x | -2%[0.501 µM] | x | x
S=c1[nH]nc(C2(c3ccccc3)CCCC2)o1 | -13% | x | -35% | -130%[59 µM] | -22% | 53%
Nc1ncnc2c1ncn2C1CCCC(CO)O1 (stereo not given) | x | x | x | x | -6% | 23%[57 µM]
CCc1nnc(NC(=O)[C@@H]2CCCN2C(=O)c2cccs2)s1 | x | x | x | x | -8% | 54%
COc1ccc(N2CCN(CCCNC(=O)C(=O)c3c(C)n(C)c4ccccc34)CC2)cc1 | 7% | x | 35µM* | 40µM* | u | 26%
COc1cccc2cc(C(=O)C3=C(O)C(=O)N(CCN4CCOCC4)C3c3ccc(C)o3)oc12 (stereo not given) | -15% | x | u | 32µM* | -16% | 27%
O=C(Nc1ccc(Cl)cc1)Nc1ccccc1Sc1ncc([N+](=O)[O-])s1 | 50µM* | x | 28µM* | x | u | 8%
S=C(NCCCc1cnc[nH]1)NCCCN(CCc1ccccc1)c1ccc(Br)cn1 | x | x | x | x | 56µM* | u
CCOc1ccc2oc(C(=O)Nc3ccc4c(c3)OCO4)c(C)c2c1 | -21% | x | -32% | -10% | -15% | 30%
CN(C)c1ccc(P(=O)(OC2CCCCC2)C(O)c2ccccn2)cc1 (stereo not given) | u | -2% | 45µM* | x | u | 41%
Nc1ccc(Nc2nc3ccccc3[nH]2)cc1 | -3% | -14% | 45µM* | x | 56µM* | u
CCCN1Cc2cccc(C(=O)Nc3ccc(C(C)=O)cc3)c2C1=O | x | x | x | -5%[59 µM] | -16% | 24%
O=C(O)[C@@H]1CSCN1 | 56µM* | x | x | -2%[12.7 µM] | x | x
Cc1ccc(C(=O)[C@@H]2[C@H]3C4COC(O4)C(=O)[C@@H]3[C@H]3C=Cc4ccccc4N32)cc1 (stereo not given in full) | -28% | x | x | x | x | x
COc1ccc(C2c3c(ccc4ccccc34)Oc3ncn4nc(-c5ccco5)nc4c32)cc1OC (stereo not given) | -23% | 8% | -31% | u | -13% | 9%
SMILES | Sfp inh | L3MBTL1 inh | BAZ2B inh | G9a inh | JMJD2A Tudor inh | HP1b binding inh
O=C(Nc1ccc2c(c1)OCO2)c1ccc(N2CCCC2)c([N+](=O)[O-])c1 | -3% | -14% | 35µM* | 10µM* | u | u
S=c1[nH]nc(-c2cccc(Cl)c2)n1CCN1CCCCC1 | -15% | 0% | 7% | u | -35%[57.1 µM] | -7%
O=C1C(C2=NC(c3ccccn3)C3C(=O)N(c4ccc(OC(F)(F)F)cc4)C(=O)C23)=C(O)c2ccccc21 (stereo not given) | 14% | -1% | -8% | 11% | -4% | 19%
CCC(C)(C)C1CCC(=NNc2nc3ccccc3[nH]2)CC1 (stereo not given) | -39% | -20% | u | u | -35% | 18%
O=C(COc1ccc(F)cc1Cl)Nc1ccc(N2CCOCC2)cc1N1CCOCC1 | x | -10% | -10% | 35µM* | -28% | -4%
COc1cc(C2NC(=O)NC(O)(C(F)(F)F)C2C(=O)c2ccc(Cl)cc2)ccc1O (stereo not given) | 18% | 3% | -27% | 79µM* | -18%[57.1 µM] | 50%
C=CCn1c(SCc2ccc(F)cc2)nc2c1c(=O)[nH]c(=O)n2C | -17% | x | -6% | u | -8% | 40%
O=c1/c(=C\c2ccc(O)cc2)sc2nc(-c3ccccc3)c(-c3ccccc3)n12 | -16% | x | u | u | -18%[11.4 µM] | 50%
COCC(=O)N1CCc2nc(-c3ccccc3)c3c(c2C1)CO[C@@H](C)C3 | -9% | x | x | x | x | x
CCOC(=O)c1sc(N2C(=O)c3oc4ccccc4c(=O)c3C2c2ccc(C(C)(C)C)cc2)nc1C (stereo not given) | x | x | 1% | 4%[59 µM] | -21% | 5%
Oc1ccc(/C=N/Nc2ncc(Br)cn2)c(O)c1 | 7% | u | 14µM* | 49%[59 µM] | u | 15%
CNC(=O)NC(=S)NC(=O)c1ccccc1Cl | -26% | 30% | -16% | -36% | -7% | 13%
COC(=O)c1ccc(CSc2nnc(SCc3ccc(C(=O)OC)o3)s2)o1 | -15% | -6% | -5% | -38%[59 µM] | -15% | 6%
CN(C)c1ncc2nc(-c3cccc(C#N)c3)c(=O)n(C[C@H]3CCCO3)c2n1 | 17% | x | x | 30%[0.501 µM] | x | x

Bioassay records deposited in PubChem BioAssay by National Center for Advancing Translational Sciences (NCATS).
